This note sets out measurements from PubChem BioAssay (NCATS).

The target in one test is Furin (Homo sapiens) (UniProt P09958). Put plainly: Furin counterscreen qHTS for Zika virus inhibitors (AID 1347149). Also: nearly all actives have a fitted effect of over 70% in size. Also: potency is read from the fitted curve at half-maximal effect.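 As to activity change, negative = inhibition: purified recombinant full-length human furin enzyme at 5 nM; fluorescence gain from furin cutting a BOC-RVRR-AMC peptide substrate over 15 min; top concentration of the series differs between compounds; plate controls were no-inhibitor control for no effect and no-enzyme control for full effect.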 Put shortly: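 Fluorogenic cleavage of BOC-RVRR-AMC (2 microM final, Km ~15 µM) was monitored (ex 340, em 450 nm) at 37C after 15 min RT preincubation of 5 nM furin with compounds in HEPES pH 7.0 buffer with CaCl2 and Triton X-100. Percent inhibition was fitted to a 4-parameter Hill curve.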
A general note: Counterscreens check selectivity or assay interference.

For test [1], the system named is Zika virus NS2B-NS3 protease (linked construct). Put plainly: Confirmatory screen NINDS AMC qHTS for Zika virus inhibitors (AID 1347152). Also: potency is read from the fitted curve at half-maximal effect; nearly all actives have a fitted effect of over 70% in size. Conditions: Purified linked NS2B-NS3, AMC substrate fluorescence. Put shortly: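 Enzyme (1 nM, linked construct) was preincubated with compound for 15 minutes at room temperature in 10 mM Tris-HCl pH 8.0 with 0.01% Tween 20. Bz-Nle-Lys-Arg-Arg-AMC was then added to 10 microM, and AMC fluorescence was recorded immediately and after 15 minutes.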
On the technique in general: qHTS replaces the single test concentration by a dilution series.

The test system of test [2] is Zika virus NS2B-NS3 protease (unlinked complex). Description: Confirmatory screen GU AMC qHTS for Zika virus inhibitors (AID 1347153).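 Also: enzyme at 25 nM with substrate at 10 µM below its Km of 18.3 µM; potency is read from the fitted curve at half-maximal effect; nearly all actives have a fitted effect of over 70% in size.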 The note with it: Recombinant NS2B-NS3 protease, AMC substrate fluorescence. Put shortly:
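Noncovalent NS2B hydrophilic domain/NS3 protease complex (25 nM) in 10 mM Tris-HCl pH 8.0, 0.01% Tween 20 was preincubated 15 min at room temperature with compounds. Then 10 µM AMC substrate (Km 18.3 µM) was added; fluorescence was read over 15 min and fitted to a 4-parameter Hill equation.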

For test [3], the system named is Zika virus NS2B-NS3 protease. Description: Primary screen GU AMC qHTS for Zika virus inhibitors (AID 1347154). Also: nearly all actives have a fitted effect of over 70% in size. Also: potency is read from the fitted curve at half-maximal effect.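 As to activity change, negative = inhibition: 0% = no-inhibitor control and -100% = no-enzyme control.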 Put shortly:
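Unlinked Zika NS2B hydrophilic domain/NS3 protease domain noncovalent complex (25 nM final) in 10 mM Tris-HCl pH 8.0, 0.01% Tween 20, with AMC peptide substrate. Fluorescence (ex 340, em 450 nm) change over 15 min, room temperature; percent inhibition fitted to 4-parameter Hill equation.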

Test [4] can be described thus: ZIKV-mCherry secondary qHTS for Zika virus inhibitors (AID 1347158). Also: top concentration of the series differs between compounds. An outline of the steps: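 Vero, 5,000 cells/well, o/n 37 °C; cpd pin-transferred in DMSO; ZIKV-mCherry MOI 1, 48-72 h 37 °C; 32% PFA stock fix, Hoechst; imaged 10x DAPI/mCherry; mCherry+ threshold 450 RFU; % infection.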
Test [5] is described as follows: qHTS of pediatric cancer cell lines to identify multiple opportunities for drug repurposing: Confirmatory screen for BT-37 cells (AID 1347117). Also: potency is read from the fitted curve at half-maximal effect.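 Also: viability measured after 48 h of compound exposure; nearly all actives have a fitted effect of over 55% in size.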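 As to activity change, negative = cytotoxic: plate controls were DMSO for no effect and bortezomib for full effect.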 An outline of the steps: (§1)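 Cells (500-1,000/well) in growth media were settled 5 h at 37 degrees C, then given compounds for 48 h. Viability was read as CellTiter-Glo luminescence. Primary runs used MIPE at 11 points (0.78 nM-46 µM) and NPC at 8 points (0.59 nM-46 µM); follow-ups used 11 points.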

Test [6] is described as follows: qHTS of pediatric cancer cell lines to identify multiple opportunities for drug repurposing: Confirmatory screen for U-2 OS cells (AID 1347122). Also: nearly all actives have a fitted effect of over 65% in size. Also: potency is read from the fitted curve at half-maximal effect.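 As to activity change, negative = cytotoxicity: plate controls were DMSO for no effect and bortezomib for full effect.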 Put shortly: as §1
A short description of test [7]: qHTS of pediatric cancer cell lines to identify multiple opportunities for drug repurposing: Confirmatory screen for RD cells (AID 1347124).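 Also: cells exposed to compound for 48 h before viability readout; nearly all actives have a fitted effect of over 65% in size.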 Also: potency is read from the fitted curve at half-maximal effect. As to activity change, negative = cytotoxic: % is scaled to controls: 0 for no effect and ±100 for the full control effect. Put shortly:
as §1

The nature of test [8]: qHTS of pediatric cancer cell lines to identify multiple opportunities for drug repurposing: Confirmatory screen for Rh18 cells (AID 1347125). Also: nearly all actives have a fitted effect of over 55% in size. Also: potency is read from the fitted curve at half-maximal effect. As to activity change, negative = cytotoxic: % is scaled to controls: 0 for no effect and ±100 for the full control effect. Put shortly:
as §1

A short description of test [9]: qHTS of pediatric cancer cell lines to identify multiple opportunities for drug repurposing: Confirmatory screen for Rh30 cells (AID 1347126). Also: nearly all actives have a fitted effect of over 55% in size. As to activity change, negative = cytotoxic: % is scaled to controls: 0 for no effect and ±100 for the full control effect. An outline of the steps:
as §1

Test [10] is described as follows: qHTS of pediatric cancer cell lines to identify multiple opportunities for drug repurposing: Confirmatory screen for OHS-50 cells (AID 1347128).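 Also: compound exposure lasted 48 h at 37 degrees C; nearly all actives have a fitted effect of over 55% in size.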 Also: potency is read from the fitted curve at half-maximal effect. As to activity change, negative = cytotoxic: % is scaled to controls: 0 for no effect and ±100 for the full control effect. An outline of the steps:
as §1

Test [11] can be described thus: qHTS of pediatric cancer cell lines to identify multiple opportunities for drug repurposing: Confirmatory screen for SK-N-SH cells (AID 1347129).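 Also: cells exposed to compound for 48 h before viability read; nearly all actives have a fitted effect of over 60% in size.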 Also: potency is read from the fitted curve at half-maximal effect.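 As to activity change, negative = cytotoxic: plate controls were DMSO for no effect and bortezomib control for full effect.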 Put shortly: as §1
Test [12] can be described thus: Confirmatory screen GU Rhodamine qHTS for Zika virus inhibitors qHTS (AID 1347157). Put shortly:
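Percent inhibition derives from the 15-min fluorescence change (ex 480, em 540 nm), normalized to no-enzyme and no-inhibitor wells. Reactions contained 25 nM NS2B-NS3 complex and 1.5 microM substrate in 10 mM Tris-HCl pH 8.0.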

Test [13] is described as follows: qHTS of pediatric cancer cell lines to identify multiple opportunities for drug repurposing: Confirmatory screen for TC32 cells (AID 1347118).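 Also: cells exposed to compound for 48 h before the read; nearly all actives have a fitted effect of over 65% in size.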 Also: potency is read from the fitted curve at half-maximal effect. An outline of the steps:
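Luminescent CellTiter-Glo read-out of metabolically active TC32 cells after 48 h compound exposure. Primary: MIPE 11-point, 0.78 nM–46 µM; NPC 8-point, 0.59 nM–46 µM. Confirmatory: 11-point dilutions.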

The nature of test [14]: qHTS of pediatric cancer cell lines to identify multiple opportunities for drug repurposing: Confirmatory screen for MG 63 (6-TG R) cells (AID 1347119). Also: nearly all actives have a fitted effect of over 55% in size. Also: potency is read from the fitted curve at half-maximal effect.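 As to activity change, negative = cytotoxicity: plate controls were DMSO neutral control for no effect and bortezomib for full effect.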 An outline of the steps:
as §1

The nature of test [15]: qHTS of pediatric cancer cell lines to identify multiple opportunities for drug repurposing: Confirmatory screen for Rh41 cells (AID 1347123). Also: nearly all actives have a fitted effect of over 60% in size. Also: potency is read from the fitted curve at half-maximal effect.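 As to activity change, negative = cytotoxic: plate controls were DMSO for no effect and bortezomib for full effect.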 Put shortly: as §1
Test [16] has as its target N-terminal Xaa-Pro-Lys N-methyltransferase 1 (Homo sapiens) (UniProt Q9BV86). Description: qHTS Assay for Inhibitors of N-terminal methyltransferase 1 (NTMT1): LOPAC validation of the NTMT1 SAHH-coupled ThioGlo3 Assay (AID 1347143). Put shortly:
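Fluorescence read-out (excitation 340nm, emission 450nm) of SAH-derived thiol, measured via SAHH coupling and ThioGlo3, taken immediately and after a 30 min room-temperature reaction, then normalized to the background read. Enzyme: NTMT1 at 125nM; cofactor SAM 100uM in the added reagent.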

Test [17] has as its system Zika virus NS2B-NS3 protease (unlinked). Description: Optimization of GU AMC qHTS for Zika virus inhibitors: Unlinked NS2B-NS3 protease assay (AID 1347151).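 Also: series mostly up to about 52 µM; 0% = no-inhibitor control and -100% = no-enzyme control; nearly all actives have a fitted effect of over 80% in size.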 An outline of the steps: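 Unlinked protease (25 nM final); buffer 10 mM Tris-HCl pH 8.0 + 0.01% Tween 20; AMC substrate; 15 min RT, dark; Δfluorescence normalized to no-inhibitor/no-enzyme controls; 4-parameter Hill fit.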

Test [18] deals with Zika virus NS2B-NS3 protease (unlinked complex). Description: Primary screen GU Rhodamine qHTS for Zika virus inhibitors: Unlinked NS2B-NS3 protease assay (AID 1347159). Also: % is scaled to controls: 0 for no effect and ±100 for the full control effect; nearly all actives have a fitted effect of over 60% in size. Put shortly: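 Noncovalent NS2B hydrophilic domain–NS3 protease domain complex (25 nM) preincubated 15 min at room temperature with compounds (up to 114 microM) in 10 mM Tris-HCl pH 8.0, 0.01% Tween 20; 1.5 microM Rhodamine110 substrate added, fluorescence change over 15 min fitted to Hill equation.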

Test [19] relates to Zika virus NS2B-NS3 protease (linked construct). Description: Primary screen NINDS Rhodamine qHTS for Zika virus inhibitors (AID 1347160). An outline of the steps:
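Purified linked NS2B-NS3 protease (NS2B hydrophilic domain joined to NS3 protease by flexible linker), 25 nM in 10 mM Tris-HCl pH 8.0, 0.01% Tween 20. Compounds titrated, 15 min preincubation at room temperature; 1.5 microM Rhodamine110 substrate, FITC fluorescence change over 15 min.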

Records with an inconclusive call do not appear. Values without a mark were called inactive. Activity calls are given as the source filed them. Calls follow the shape of the dose curve; as a rule, active = well fitted curve in the direction sought with a large enough effect; inconclusive = small, poorly fitted or top-dose-only effect, or another doubt; inactive = no such curve, though single readings can be large; an effect the other way counts as inactive or inconclusive.

Furin (Homo sapiens), sequence (P09958 whole entry, looked up): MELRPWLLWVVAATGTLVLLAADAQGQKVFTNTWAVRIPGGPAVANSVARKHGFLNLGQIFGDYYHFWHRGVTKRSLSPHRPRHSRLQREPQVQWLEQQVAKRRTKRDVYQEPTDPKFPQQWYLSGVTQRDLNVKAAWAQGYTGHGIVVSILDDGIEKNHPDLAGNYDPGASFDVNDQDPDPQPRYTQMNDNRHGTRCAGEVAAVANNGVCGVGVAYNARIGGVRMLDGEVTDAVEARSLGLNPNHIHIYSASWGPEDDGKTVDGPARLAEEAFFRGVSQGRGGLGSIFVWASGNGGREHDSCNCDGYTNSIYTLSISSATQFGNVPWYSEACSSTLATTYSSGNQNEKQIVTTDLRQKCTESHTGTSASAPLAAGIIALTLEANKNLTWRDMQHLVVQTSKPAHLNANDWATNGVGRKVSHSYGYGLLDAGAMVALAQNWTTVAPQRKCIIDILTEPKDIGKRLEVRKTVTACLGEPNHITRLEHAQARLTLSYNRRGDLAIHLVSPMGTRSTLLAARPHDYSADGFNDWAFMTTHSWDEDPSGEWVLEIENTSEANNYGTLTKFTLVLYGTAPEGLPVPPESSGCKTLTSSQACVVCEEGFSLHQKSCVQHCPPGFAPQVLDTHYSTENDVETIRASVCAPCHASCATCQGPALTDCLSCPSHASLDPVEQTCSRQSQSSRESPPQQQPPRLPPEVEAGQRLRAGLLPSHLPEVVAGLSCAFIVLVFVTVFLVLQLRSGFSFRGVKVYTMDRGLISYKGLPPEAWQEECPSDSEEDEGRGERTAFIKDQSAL
N-terminal Xaa-Pro-Lys N-methyltransferase 1 (Homo sapiens), sequence (Q9BV86 whole entry, looked up): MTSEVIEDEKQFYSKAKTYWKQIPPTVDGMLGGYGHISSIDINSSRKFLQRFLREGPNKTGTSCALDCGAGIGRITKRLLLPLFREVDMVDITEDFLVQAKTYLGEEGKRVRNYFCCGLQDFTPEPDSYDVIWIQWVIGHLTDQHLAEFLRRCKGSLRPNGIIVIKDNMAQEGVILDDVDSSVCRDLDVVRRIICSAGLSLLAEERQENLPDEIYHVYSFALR

For the molecule `CCc1oc2ccccc2c1C(=O)c1cc(Br)c(O)c(Br)c1`, the Potency in the test with Furin (Homo sapiens) is 24.1 µM (active); in test [1], 9.61 µM (active); in test [2], 17.1 µM (active); in test [3] it was 10.6 µM (active).

Take `C=C1c2cccc(O)c2C(O)=C2C(=O)[C@]3(O)C(O)=C(C(N)=O)C(=O)[C@@H](N(C)C)[C@@H]3[C@@H](O)[C@H]12`: the Potency with Furin (Homo sapiens) was 8.55 µM (active); in test [2] it was 19.2 µM (active). Also, the call in test [4] was inactive.

Take `CCCCCCCCOc1ccc(C(=O)c2ccccc2)c(O)c1`: the Potency result in test [3] is “inactive”.

Consider `CCCCCCCCCCCCSCCOCCO`, for which, in [3], the Potency result was “inactive”.

As for `CCCCCCCCCCCCOCCOCCOCCOCCOCCOCCOCCOCCOCCO`, the Potency entry in [5], in [7], in test [8], in test [9], in test [10] and in test [11] was “inactive” throughout. Further, the Potency entry in [3] is “inactive”. Moreover, in test [6], the Potency was 14.7 µM (active).

Consider `CC(C)=CCOc1ccc(/C=C/C(=O)c2ccc(OCC=C(C)C)cc2OCC(=O)O)cc1`, for which the figures for the Potency (in the test with Furin (Homo sapiens); in [12]) were 66.3 µM (active) and 5.62 µM (active), respectively.

Consider `CCN[C@@H]1C[C@H](N)[C@@H](OC2OC(CN)=CCC2N)[C@H](O)[C@H]1O[C@H]1OC[C@](C)(O)[C@H](NC)[C@H]1O` (stereo not given in full), for which the activity change, negative = cytotoxic is 4.53% [at 0.556 µM] in test [5]; 13.6% [at 0.556 µM] in [15]; 11.8% [at 0.556 µM] in [7]; 4.31% [at 0.556 µM] in test [8]; 25.4% [at 0.556 µM] in test [9]; 3.87% [at 0.556 µM] in [10]. The activity change, negative = cytotoxic in [11] was 6.98% [at 0.558 µM]. Further, in test [13], the Potency result is “inactive”. The activity change, negative = cytotoxicity in test [14] is -17.7% [at 0.556 µM]. In test [6], the outcome is “inactive [at 0.556 µM]”. In test [3], the activity change, negative = inhibition is -3.5% [at 0.59 µM].

As for `NC(N)=NCc1cccc(I)c1`, the molecule was called inactive in test [16] and in [17].

In the case of `OC(C#CCN1CCCC1)(c1ccccc1)c1ccccc1`, in test [3], the Potency result was “inactive”.

`C=C[C@@]1(C)CC(=O)[C@]2(O)[C@@]3(C)[C@@H](O)CCC(C)(C)[C@@H]3[C@H](O)[C@H](OC(C)=O)[C@@]2(C)O1`: the Potency entry in [6], in [15] and in [11] was “inactive” each time.

Turning to `CC1CCc2c(N3CCC(O)CC3)c(F)cc3c(=O)c(C(=O)O)cn1c23` (stereo not given), the Potency result in test [6], in test [7], in test [9] and in test [11] was “inactive” each time. The Potency in test [15] is 18.5 µM (active).

Take `CCN1/C(=C/C=C/c2sc3ccccc3[n+]2CC)Sc2ccccc21`: the Potency was 0.827 µM (active) in test [5]; 1.04 µM (active) in [13]; 0.465 µM (active) in test [14]; 0.811 µM (active) in test [6]; 0.512 µM (active) in test [15]; 5.22 µM (active) in test [8]. In addition, the results for the Potency in [10] and in test [11] were 5.85 µM (active) and 2.29 µM (active), respectively. In addition, the Potency entry in [9] and in [3] was “inactive” each time.

For `CC1(COc2ccc(CC3SC(=O)NC3=O)cc2)CCCCC1` (stereo not given), the Potency result with Furin (Homo sapiens) is “inactive”. Moreover, the Potency in test [1] was 19.2 µM (active); in [2] it was 21.5 µM (active). Moreover, the activity change, negative = inhibition in test [3] is 6.2% [at 6.83 µM]. Moreover, the molecule was classed as inactive in test [4].

For `CN(CCCN1c2ccccc2CCc2ccccc21)CC(=O)c1ccc(Cl)cc1`, the Potency result in [3] is “inactive”.

Regarding `C[C@@]12C(=O)OC(=O)[C@]1(C)C1CCC2O1`, the Potency in test [5] is 2.08 µM (active); in [13] it was 3.29 µM (active); in test [14], 2.08 µM (active); in test [6], 2.93 µM (active); in [15], 2.08 µM (active); in test [7], 6.57 µM (active). For the same molecule, the Potency is 3.29 µM (active) in test [8], 3.69 µM (active) in test [9] and 4.65 µM (active) in [10]. Moreover, the Potency entry in test [11] and in [3] was “inactive” throughout.

On to `CN1CCC(OC(c2ccccc2)c2ccccc2)CC1`, for which the Potency entry in test [3] was “inactive”.

`NC(N)=NN=C(/C=C/c1ccc([N+](=O)[O-])o1)/C=C/c1ccc([N+](=O)[O-])o1`: the Potency was 1.47 µM (active) in test [5]; 1.65 µM (active) in test [15]; 4.14 µM (active) in [7]; 4.65 µM (active) in test [8]; 2.08 µM (active) in [9]; 5.22 µM (active) in [10]. Besides, the Potency in test [11] was 2.35 µM (active). The Potency entry in test [6] was “inactive”.

Take `CN(C)C(=O)Nc1ccc(Cl)c(Cl)c1`: the Potency entry in [7], in [11] and in [3] was “inactive” each time.

Take `O=C(CCCN1CC=C(n2c(=O)[nH]c3ccccc32)CC1)c1ccc(F)cc1`: the Potency result in test [5], in test [14], in test [7], in [8], in test [9] and in [10] was “inactive” in each case. In addition, the Potency entry in [3] is “inactive”. In addition, the Potency in test [15] was 18.5 µM (active). Also, the molecule was classed as inactive in test [18] and in test [19].

For the molecule `NS(=O)(=O)c1cc2c(cc1Cl)NC(CC1CCCC1)NS2(=O)=O` (stereo not given), the Potency entry in [3] was “inactive”.

Take `COc1ccc(C(=O)c2ccccc2)c(O)c1`: the Potency entry in test [5], in [14], in test [15], in [7], in [8] and in [9] was “inactive” in each case. Also, the Potency result in [10] and in [11] was “inactive” in each case.

As to `CC(=O)O[C@]1(C(C)=O)CC[C@H]2[C@@H]3C=C(Cl)C4=CC(=O)CC[C@]4(C)[C@H]3CC[C@@]21C`, the Potency result in [3] was “inactive”.
